Laboratory results from PubChem BioAssay.
Activity calls are given as the source filed them.

Columns and labels:
[1] = biological target: Albumin (Bos taurus) (UniProt P02769); assay: bovine serum albumin binders on microarray, profiling panel, artefact control for SMM control protein annotation, biochemical, small-molecule microarray, Alexa647 label, 635/667 nm fluorescence (AID 1118); settings: BSA-A647 binding, fluorescence 635 nm, higher = more signal;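 further: score merges 667 nm emission intensity and signal-to-noise per printed compound spot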
Sequence of Albumin (Bos taurus) (P02769 whole entry, looked up): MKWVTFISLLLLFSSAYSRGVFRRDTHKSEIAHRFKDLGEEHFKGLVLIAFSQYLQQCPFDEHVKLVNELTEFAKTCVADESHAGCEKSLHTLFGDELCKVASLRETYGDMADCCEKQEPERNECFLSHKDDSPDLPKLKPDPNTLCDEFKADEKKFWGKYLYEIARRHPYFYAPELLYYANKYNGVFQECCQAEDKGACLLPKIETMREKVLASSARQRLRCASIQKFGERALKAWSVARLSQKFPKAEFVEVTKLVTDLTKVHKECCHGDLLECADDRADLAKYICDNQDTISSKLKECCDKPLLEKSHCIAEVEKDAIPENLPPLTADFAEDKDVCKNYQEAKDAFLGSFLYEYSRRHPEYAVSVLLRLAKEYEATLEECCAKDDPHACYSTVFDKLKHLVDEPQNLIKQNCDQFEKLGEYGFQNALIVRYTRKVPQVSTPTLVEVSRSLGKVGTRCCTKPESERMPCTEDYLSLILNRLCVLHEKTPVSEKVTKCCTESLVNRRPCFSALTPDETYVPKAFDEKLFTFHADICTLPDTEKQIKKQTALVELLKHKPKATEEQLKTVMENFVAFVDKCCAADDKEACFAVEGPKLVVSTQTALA

[2] = small-molecule microarray binders of probe aXIP, primary screen, biochemical, NeuroSMM set, 635/667 nm fluorescence (AID 1119); settings: higher = more signal, called active from +8 up or from −8 down;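 further: probe is the protein aXip251-270 applied at 1 µg/mL to compound-printed slides; binding of probe to printed compounds measured as 667 nm fluorescence plus signal to noise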
[3] = small-molecule binders of probe aNOTCH3, primary screen, biochemical, small-molecule microarray, 635/667 nm fluorescence (AID 1120); settings: higher = more signal;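 further: probe is a biotin-tagged antibody raised against NOTCH3 rather than NOTCH3 protein; score merges spot fluorescence near 667 nm with spot signal to noise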
[4] = small-molecule binders of probe aNOTCH2, primary screen, biochemical, small-molecule microarray, 635/667 nm fluorescence (AID 1121); settings: higher = more signal;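 further: score merges feature fluorescence read at 667 nm with its signal to noise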
[5] = biological target: Carbonic anhydrase 2 (Homo sapiens) (UniProt P00918); assay: CAII small-molecule binders, profiling panel, biochemical, small-molecule microarray, Alexa647-labelled CAII (AID 1122); settings: CAII-A647 binding fluorescence, higher = more signal
[6] = COS7 lysate on small-molecule microarray, probe aHis, 635 nm (AID 1123); settings: COS7 cell lysate, fluorescence, higher = more signal;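 further: z-score combines 667nm fluorescence intensity with signal-to-noise per printed compound spot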
[7] = compound binding in COS7 lysate, probe aLAP1, primary screen, cell lysate, small-molecule microarray (AID 1124); settings: probe aLAP1, fluorescence, higher = more signal;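 further: lysate comes from COS7 cells expressing LAP1 and is applied at 0.3 µg/mL; score merges spot fluorescence near 667 nm with signal-to-noise over triplicate slides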
[8] = test system: Sam68 (KHDRBS1); assay: Sam68 small-molecule binders, primary screen, biochemical, small-molecule microarray, 635 nm fluorescence (AID 1125); settings: small-molecule microarray binding, higher = more signal;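 further: score merges 667 nm channel intensity with signal to noise over triplicate slides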
[9] = test system: Chordin-like protein 2 (CHRDL2); assay: CHRDL2 small-molecule binders, primary screen, biochemical, small-molecule microarray, 635 nm fluorescence (AID 1126); settings: small-molecule microarray binding, fluorescence 635 nm; higher = more signal;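 further: printed compound slides probed with Chrdl2 protein at 4 µg/mL for 1 h at 4 C; score merges 667 nm emission intensity with signal to noise over three replicate slides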
[10] = biological target: Concanavalin-A (Canavalia ensiformis) (UniProt P02866); assay: ConA small-molecule binders, primary screen, artefact control for SMM control protein annotation, biochemical, small-molecule microarray, Alexa647 label, 635 nm (AID 1127); settings: ConA-A647 binding fluorescence, higher = more signal;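 further: z combines 667 nm emission intensity with signal-to-noise across three replicate slides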
Sequence of Concanavalin-A (Canavalia ensiformis) (P02866 whole entry, looked up): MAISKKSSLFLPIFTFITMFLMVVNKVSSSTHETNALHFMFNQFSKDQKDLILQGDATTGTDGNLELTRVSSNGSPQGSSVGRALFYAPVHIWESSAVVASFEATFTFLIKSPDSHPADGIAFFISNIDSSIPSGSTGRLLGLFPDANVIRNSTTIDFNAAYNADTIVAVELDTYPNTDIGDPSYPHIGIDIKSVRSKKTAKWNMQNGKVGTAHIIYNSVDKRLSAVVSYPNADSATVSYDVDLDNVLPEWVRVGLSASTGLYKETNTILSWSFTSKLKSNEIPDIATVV

[11] = anti-His antibody binders, primary screen, artefact control for SMM control protein annotation, biochemical, small-molecule microarray, 635 nm fluorescence (AID 1128); settings: anti-His Alexa647 antibody binding, higher = more signal;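 further: score merges feature fluorescence with signal-to-noise for each printed compound spot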
[12] = test system: Human papillomavirus type 1a E7 protein (residues 1-88); assay: HPV1a E7 small-molecule binders, primary screen, biochemical, small-molecule microarray, residues 1-88, 635 nm (AID 1129); settings: small-molecule microarray binding, fluorescence 635 nm; higher = more signal
[13] = biological target: Focal adhesion kinase 1 (Homo sapiens) (UniProt Q05397); assay: small-molecule microarray binders of FAK, primary screen, biochemical, 635/667 nm fluorescence, BSA, DTT (AID 1130); settings: PTK2 binding, 635 nm fluorescence, higher = more signal;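 further: composite of spot emission at 667 nm and signal to noise over triplicate slides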
Sequence of Focal adhesion kinase 1 (Homo sapiens) (Q05397 whole entry, looked up): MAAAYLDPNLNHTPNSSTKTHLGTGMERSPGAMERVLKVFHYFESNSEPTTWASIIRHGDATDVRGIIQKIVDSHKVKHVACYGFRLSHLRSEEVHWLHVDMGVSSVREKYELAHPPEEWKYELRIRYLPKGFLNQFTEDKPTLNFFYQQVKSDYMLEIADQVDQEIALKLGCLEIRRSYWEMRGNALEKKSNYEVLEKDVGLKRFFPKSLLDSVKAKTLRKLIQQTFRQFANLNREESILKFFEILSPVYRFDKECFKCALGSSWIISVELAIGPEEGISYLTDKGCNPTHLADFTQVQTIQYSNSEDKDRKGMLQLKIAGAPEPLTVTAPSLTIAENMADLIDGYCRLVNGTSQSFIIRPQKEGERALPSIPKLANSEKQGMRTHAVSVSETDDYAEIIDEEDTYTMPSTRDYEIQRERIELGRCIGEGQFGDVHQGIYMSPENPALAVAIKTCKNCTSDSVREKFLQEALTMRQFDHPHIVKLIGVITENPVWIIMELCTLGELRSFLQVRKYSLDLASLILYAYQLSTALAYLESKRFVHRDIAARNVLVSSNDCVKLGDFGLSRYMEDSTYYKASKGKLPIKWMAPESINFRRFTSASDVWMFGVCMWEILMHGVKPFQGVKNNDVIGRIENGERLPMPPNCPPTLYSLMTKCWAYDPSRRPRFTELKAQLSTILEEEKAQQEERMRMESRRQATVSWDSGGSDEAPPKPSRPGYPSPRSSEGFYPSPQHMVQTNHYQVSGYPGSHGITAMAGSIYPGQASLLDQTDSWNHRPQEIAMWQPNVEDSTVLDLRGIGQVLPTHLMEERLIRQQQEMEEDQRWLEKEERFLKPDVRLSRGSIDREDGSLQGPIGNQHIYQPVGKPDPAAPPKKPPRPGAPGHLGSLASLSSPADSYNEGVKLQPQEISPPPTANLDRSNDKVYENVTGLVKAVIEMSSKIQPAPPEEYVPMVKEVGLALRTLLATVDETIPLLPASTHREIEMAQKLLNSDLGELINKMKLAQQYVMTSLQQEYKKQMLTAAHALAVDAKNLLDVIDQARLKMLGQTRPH

[14] = test system: Fibrinogen (Alexa647-labelled); assay: fibrinogen binders on compound microarrays, profiling panel, artefact control for SMM control-protein annotation, biochemical, small-molecule microarray, 635/667 nm fluorescence (AID 1131); settings: fibrinogen-A647 binding fluorescence, higher = more signal;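 further: z-score merges 667 nm fluorescence with per-spot signal-to-noise over triplicate slides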
[15] = biological target: Follistatin (Homo sapiens) (UniProt P19883); assay: follistatin binders on small-molecule microarrays, primary screen, biochemical, small-molecule microarray, 635/667 nm fluorescence (AID 1132); settings: FST binding, 635 nm fluorescence, higher = more signal
Sequence of Follistatin (Homo sapiens) (P19883 whole entry, looked up): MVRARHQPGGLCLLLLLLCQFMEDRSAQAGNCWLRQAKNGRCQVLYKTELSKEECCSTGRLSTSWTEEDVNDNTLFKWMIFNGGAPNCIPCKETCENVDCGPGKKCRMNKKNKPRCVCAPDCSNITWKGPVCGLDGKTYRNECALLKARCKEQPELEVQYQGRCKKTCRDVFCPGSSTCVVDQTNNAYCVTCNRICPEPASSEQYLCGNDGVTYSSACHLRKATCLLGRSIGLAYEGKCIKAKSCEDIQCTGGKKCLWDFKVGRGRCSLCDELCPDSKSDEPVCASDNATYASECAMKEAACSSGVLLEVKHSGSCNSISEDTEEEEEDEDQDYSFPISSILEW

[16] = biological target: Fibroblast growth factor 2 (Homo sapiens) (UniProt P09038); assay: FGF2 binders on small-molecule microarrays, primary screen, biochemical, small-molecule microarray, 635/667 nm fluorescence (AID 1133); settings: small-molecule microarray binding, FGF2, fluorescence 635/667; higher = more signal
Sequence of Fibroblast growth factor 2 (Homo sapiens) (P09038 whole entry, looked up): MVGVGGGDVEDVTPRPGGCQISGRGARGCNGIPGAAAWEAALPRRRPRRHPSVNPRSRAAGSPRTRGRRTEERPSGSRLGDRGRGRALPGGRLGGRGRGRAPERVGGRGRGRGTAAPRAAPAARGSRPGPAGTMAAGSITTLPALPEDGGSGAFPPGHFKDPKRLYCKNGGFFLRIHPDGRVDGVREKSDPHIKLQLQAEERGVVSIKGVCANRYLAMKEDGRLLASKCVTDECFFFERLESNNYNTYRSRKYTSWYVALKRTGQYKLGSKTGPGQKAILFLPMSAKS

[17] = mitochondrial membrane potential change in A549 cells, profiling panel, cell-based, JC-1 fluorescence, basal, 24 h, 100 nL (AID 1138); settings: higher = more signal;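 further: A549 lung adenocarcinoma cells under basal conditions with no added stimulus; test concentration not given here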
[18] = test system: Lefty1; assay: Lefty1 binders on small-molecule microarrays, primary screen, biochemical, small-molecule microarray, 635/667 nm fluorescence (AID 1139); settings: small-molecule microarray binding, fluorescence 635/667; higher = more signal
[19] = test system: wheat germ agglutinin (Triticum aestivum), Alexa647-labelled; assay: wheat germ agglutinin binders on compound microarrays, profiling panel, artefact control for SMM control-protein annotation, biochemical, small-molecule microarray, 635/667 nm fluorescence (AID 1140); settings: WGA-A647 binding, 635 nm fluorescence, higher = more signal;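 further: score merges 667 nm feature emission with signal to noise over triplicate slides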
[20] = biological target: Luciferin 4-monooxygenase (Photinus pyralis) (UniProt P08659); assay: firefly luciferase enzyme inhibitors, primary screen, biochemical, luminescence, purified enzyme, 2006 set (AID 1141); settings: SteadyGlo luminescence, 30 min, higher = more signal, called active from +8 up or from −8 down;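 further: cell-free assay with purified firefly luciferase at 100 ng per well in PBS; test concentration not given here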
Sequence of Luciferin 4-monooxygenase (Photinus pyralis) (P08659 whole entry, looked up): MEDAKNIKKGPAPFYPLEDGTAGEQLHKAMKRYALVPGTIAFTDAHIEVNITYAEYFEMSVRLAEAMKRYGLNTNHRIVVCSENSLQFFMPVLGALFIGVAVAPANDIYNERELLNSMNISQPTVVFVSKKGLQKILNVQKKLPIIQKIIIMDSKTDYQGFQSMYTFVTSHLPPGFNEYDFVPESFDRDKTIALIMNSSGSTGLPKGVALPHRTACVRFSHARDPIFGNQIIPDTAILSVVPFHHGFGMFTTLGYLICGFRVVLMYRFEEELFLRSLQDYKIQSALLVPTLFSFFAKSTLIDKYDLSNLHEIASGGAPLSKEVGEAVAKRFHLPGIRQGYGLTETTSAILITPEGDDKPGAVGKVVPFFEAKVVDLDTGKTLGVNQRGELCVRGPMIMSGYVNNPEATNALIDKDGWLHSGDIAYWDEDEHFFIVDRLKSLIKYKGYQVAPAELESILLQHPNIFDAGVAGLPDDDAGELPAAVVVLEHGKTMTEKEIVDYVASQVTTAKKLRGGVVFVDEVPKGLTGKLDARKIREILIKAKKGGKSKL

SMILES | composite z-score [1] | composite Z-score [2] | composite z-score [3] | composite z-score [4] | composite z-score [5] | composite z-score [6] | composite z-score [7] | composite z-score [8] | composite z-score [9] | composite z-score [10] | composite z-score [11] | composite z-score [12] | composite z-score [13] | composite z-score [14] | composite z-score [15] | composite z-score [16] | z-score [17] | composite z-score [18] | composite z-score [19] | z-score [20]
COc1ccc(C(O)C2C=CC3C(=O)N(C)C(=O)C3N2N(c2ccccc2)c2ccccc2)c2ccccc12 (stereo not given) | -0.111 | 1.39 (inactive) | 0.237 | -0.0017 | 0.677 | -0.198 | 0.976 | -0.481 | 0.776 | 0.369 | 2.54 | -0.172 | -0.278 | 0.384 | 1.41 | 0.392 | 0.419 | 1.09 | 1.07 | -0.091 (inactive)
C#CCOc1ccc(C[C@@H](C(=O)OC)N(CC#C)[C@@H](/C=C/C2CC2)[C@H](O)Cc2ccccc2)cc1 | -0.485 | -0.423 (inactive) | -0.19 | -0.208 | 0.0591 | -0.148 | 0.286 | -0.51 | 0.212 | -0.557 | 0.135 | -0.438 | 0.0472 | -0.651 | 0.24 | -0.768 | 2.32 | 0.22 | -1.34 | -0.497 (inactive)
COc1ccc([Si](C)(C)[C@H]2[C@H](CCn3cc([C@H](O)c4ccccc4)nn3)O[C@@]3(C(=O)N(C)c4ccccc43)[C@@H]2C)cc1 | 0.179 | 0.235 (inactive) | -0.0057 | -0.0485 | 0.509 | 0.476 | -0.116 | 0.106 | -0.544 | -0.454 | -0.0799 | 0.0391 | 0.254 | -1.37 | 0.862 | 0.322 | 1.65 | 1.23 | -0.0898 | -0.0548 (inactive)
O=C(O)C1N=C(c2ccc(OCCCO)cc2)N(c2ccccc2)O1 (stereo not given) | 0.811 | 0.488 (inactive) | 0.0967 | -0.037 | 0.589 | 0.321 | -0.287 | 1.3 | 0.153 | 0.658 | 1.73 | 1.1 | 0.817 | 0.953 | 1.3 | 1.18 | 0.0657 | 0.369 | 0.207 | -7.84 (inactive)
COCCOC(=O)N1C(=O)[C@@]2(c3cc(C#CC4(O)CCCCCC4)ccc31)[C@H](C(=O)Nc1nc3ccccc3s1)[C@H]1C(=O)O[C@H](c3ccccc3)[C@H](c3ccccc3)N1[C@@H]2c1ccccc1OCCO | 0.306 | -0.129 (inactive) | -0.0647 | -0.162 | 0.598 | 1.73 | 0.233 | 1.3 | -0.0036 | 1.16 | 2.46 | 1.2 | 0.823 | 0.981 | 1.01 | 1.37 | -1.13 | 0.581 | 1.08 | -3.04 (inactive)
